Assay results published in PubChem BioAssay AID652192 (Johns Hopkins Ion Channel Center, 2013).
Entries with a potency or affinity are not part of this list. Values without a mark were called inactive.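 Rule for the calls: active = peak inhibition of the KCNQ2 potassium channel over 30% at some tested dose, with a fitted dose response curve; inactive = no inhibition at any dose, or no curve fitted.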

target: Potassium voltage-gated channel subfamily KQT member 2 (Rattus norvegicus) (UniProt O88943); assay: KCNQ2 channel inhibition, SAR follow-up, selectivity assay for TASK1 inhibitor project, cell-based, FluxOR thallium flux, concentration-response (AID 652192); conditions: KCNQ2 cell line, FluxOR thallium flux fluorescence; series mostly up to 30 µM; flux ratio, lower = inhibition: at the top concentration
Sequence (O88943 whole entry, looked up): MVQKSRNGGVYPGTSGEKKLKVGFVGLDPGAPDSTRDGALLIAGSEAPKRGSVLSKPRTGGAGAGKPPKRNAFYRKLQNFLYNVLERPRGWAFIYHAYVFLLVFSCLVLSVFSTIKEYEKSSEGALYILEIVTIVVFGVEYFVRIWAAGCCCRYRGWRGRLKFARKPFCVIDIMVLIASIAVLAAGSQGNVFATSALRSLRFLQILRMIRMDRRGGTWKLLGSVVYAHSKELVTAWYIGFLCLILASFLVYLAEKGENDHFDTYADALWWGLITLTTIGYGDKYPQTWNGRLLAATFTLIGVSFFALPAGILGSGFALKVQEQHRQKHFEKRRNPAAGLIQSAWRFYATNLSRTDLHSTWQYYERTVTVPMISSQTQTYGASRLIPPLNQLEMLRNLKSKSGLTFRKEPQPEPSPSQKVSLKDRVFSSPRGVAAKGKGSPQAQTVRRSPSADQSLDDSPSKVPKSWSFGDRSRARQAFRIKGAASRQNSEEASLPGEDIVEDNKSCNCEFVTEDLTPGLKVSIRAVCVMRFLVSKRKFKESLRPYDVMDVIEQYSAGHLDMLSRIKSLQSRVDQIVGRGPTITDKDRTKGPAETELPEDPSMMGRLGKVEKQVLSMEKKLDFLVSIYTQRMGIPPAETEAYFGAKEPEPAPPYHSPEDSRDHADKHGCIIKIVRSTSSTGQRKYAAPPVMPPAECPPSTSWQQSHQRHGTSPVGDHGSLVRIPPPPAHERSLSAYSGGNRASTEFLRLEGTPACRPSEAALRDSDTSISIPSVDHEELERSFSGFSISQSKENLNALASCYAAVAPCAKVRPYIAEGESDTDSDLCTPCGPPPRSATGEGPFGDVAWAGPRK

| SMILES | flux ratio, lower = inhibition |
| --- | --- |
| CCOc1ccccc1NC(=O)c1cccc(NC(=O)C(C)(C)C)c1 | 0.181 |
| COc1cccc(C(=O)Nc2cccc(NC(=O)c3ccccc3)c2)c1 | 0.179 |
| CCOc1ccccc1NC(=O)c1cccc(NC(=O)c2cccc(Cl)c2)c1 | 0.168 |
| CCOc1ccccc1NC(=O)c1cccc(NC(=O)c2cccc(C)c2)c1 | 0.177 |
| CCCC(=O)C1CCN(c2ncnc3c2CN(C(=O)c2ccc(-c4ccccc4)cc2)CC3)CC1 | 0.204 |
| CCOc1ccccc1NC(=O)c1cccc(NC(=O)c2ccc(C(F)(F)F)cc2)c1 | 0.195 |
| COc1ccccc1NC(=O)c1cccc(NC(=O)CC2CCCC2)c1 | 0.162 |
| CC(C)(C)c1ccc(C(=O)Nc2cccc(NC(=O)c3ccccc3)c2)cc1 | 0.169 |
| COc1ccccc1NC(=O)c1cccc(NC(=O)c2ccccc2C(F)(F)F)c1 | 0.178 |
| CN(C)c1ccc(C(=O)Nc2cccc(NC(=O)c3ccccc3)c2)cc1 | 0.189 |
| O=C(Nc1cccc(NC(=O)c2cccc(F)c2)c1)c1ccccc1 | 0.2 |
| COc1ccc(C(=O)Nc2cccc(NC(=O)c3cccc(C)c3)c2)cc1 | 0.18 |
| Cc1cccc(C(=O)Nc2cccc(NC(=O)c3ccccc3Cl)c2)c1 | 0.173 |
| Cc1cccc(C(=O)Nc2cccc(NC(=O)c3ccccc3OCC(C)C)c2)c1 | 0.148 |
| Cc1cccc(C(=O)Nc2cccc(NC(=O)c3ccco3)c2)c1 | 0.192 |
| COc1c(F)cccc1C(=O)Nc1cccc(NC(=O)c2cccc(C)c2)c1 | 0.365 |
| COc1ccccc1C(=O)Nc1cc(NC(=O)c2ccccc2C(C)C)ccc1F | 0.19 |

| SMILES | flux ratio, lower = inhibition |
| --- | --- |
| COc1ccccc1C(=O)Nc1cccc(NC(=O)c2ccccc2C(C)C)c1 | 0.177 |
| O=C(Nc1cccc(NC(=O)c2ccsc2)c1)c1ccccc1 | 0.203 |
| Cc1cccc(C(=O)Nc2cccc(NC(=O)c3ccc(C(F)(F)F)cc3)c2)c1 | 0.16 |
| CCOc1ccccc1NC(=O)c1cccc(NC(=O)C2CCCCC2)c1 | 0.19 |
| O=C(Nc1cccc(NC(=O)c2ccc(Cl)cc2)c1)c1ccccc1 | 0.153 |
| CCOc1cccc(NC(=O)c2cccc(NC(=O)C3CCCC3)c2)c1 | 0.125 |
| CCOc1ccccc1NC(=O)c1cccc(NC(=O)CC2CCCCC2)c1 | 0.163 |
| Cc1cccc(C(=O)Nc2cccc(NC(=O)c3ccccc3OC(F)(F)F)c2)c1 | 0.178 |
| Cc1cccc(C(=O)Nc2cccc(NC(=O)c3ccc(N(C)C)cc3)c2)c1 | 0.206 |
| COc1ccccc1NC(=O)c1cccc(NC(=O)C2CCCC2)c1 | 0.19 |
| CCOc1ccccc1NC(=O)c1cccc(NC(=O)c2ccccc2OC)c1 | 0.179 |
| Cc1cccc(C(=O)Nc2cccc(NC(=O)c3cccc(Cl)c3)c2)c1 | 0.163 |
| COc1ccccc1NC(=O)c1cccc(NC(=O)c2ccccc2OC)c1 | 0.172 |
| Cc1cccc(C(=O)Nc2cccc(NC(=O)c3cccc(C(F)(F)F)c3)c2)c1 | 0.155 |
| CCOc1ccccc1C(=O)Nc1cccc(NC(=O)c2ccccc2OC)c1 | 0.173 |
| COc1cccc(OC)c1C(=O)Nc1cccc(NC(=O)c2cccc(C)c2)c1 | 0.164 |
